Test results taken from PMC12820563, “FoxP3 forms a head-to-head dimer in vivo and stabilizes its multimerization on adjacent microsatellites”.
The full ranking holds about 16,000 sequences; the median of “rpm ratio (pull-down/input)” is about 0.94, and the highest 2% start at about 1.7. For the sample, the highest values were picked, then their nearest neighbours and some sequences at random.

These sequences were tested against T1, MBP-FoxP1dN (Mus musculus, UniProt P58462 326-579) (assay: PD-seq (MBP pull-down with sequencing); 20 mM Tris-HCl pH 7.5, 100 mM NaCl, 1.5 mM MgCl2, 0.4 uM protein, 0.1 uM dsDNA library, 30 min, room temperature, amylose pull-down; high values mean tight binding). Settings: protein: recombinant; tags: His6-MBP; chain copies: 2; dsDNA, one strand shown.
T1 sequence: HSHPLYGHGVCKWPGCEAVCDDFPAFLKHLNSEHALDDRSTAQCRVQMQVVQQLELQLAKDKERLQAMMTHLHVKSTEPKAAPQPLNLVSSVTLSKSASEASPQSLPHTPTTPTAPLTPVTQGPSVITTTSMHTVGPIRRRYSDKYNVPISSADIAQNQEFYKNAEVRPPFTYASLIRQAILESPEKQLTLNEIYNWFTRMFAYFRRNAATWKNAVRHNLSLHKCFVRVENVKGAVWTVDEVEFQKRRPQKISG
Procedure, shortened: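 Amylose resin was used to capture complexes formed during 30 min at room temperature in Tris pH 7.5 buffer with NaCl and MgCl2 between 0.4 µM His6-MBP-tagged mouse FoxP3 or FoxP1 fragment lacking the N-terminus, expressed in E. coli, and 0.1 µM Klenow-filled double-stranded degenerate DNA library. After three washes, the DNA was released with proteinase K, barcoded by PCR and sequenced on Illumina. Binding is pooled-replicate reads-per-million enrichment, pull-down over input.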

Row | Sequence | binding signal
1 | GATGATTGTTCTCCCAGCTGATGAATTGTTGCTCTCGAGTAAACAAATTTTCCTAATCTTTCTGTTCAAGCGCCATCTAC | 1.39 RPM ratio (pull-down/input)
2 | GATGATTGTTCTCCCAGCTGATGAATTCGCTTGCTCGAGTAAACAAATTTTCCTAATCTTTCTGTTCAAGCGCCATCTAC | 0.817 RPM ratio (pull-down/input)
3 | GATGATTGTTCTCCCAGCTGATGAATTCTGTATATCGAGTAAACAAATTTTCCTAATCTTTCTGTTCAAGCGCCATCTAC | 1.67 RPM ratio (pull-down/input)
4 | GATGATTGTTCTCCCAGCTGATGAATTTTTTATTTCGAGTAAACAAATTTTCCTAATCTTTCTGTTCAAGCGCCATCTAC | 1.04 RPM ratio (pull-down/input)
5 | GATGATTGTTCTCCCAGCTGATGAATTAGTATTTTCGAGTAAACAAATTTTCCTAATCTTTCTGTTCAAGCGCCATCTAC | 2.28 RPM ratio (pull-down/input)
6 | GATGATTGTTCTCCCAGCTGATGAATTTATGCAGTCGAGTAAACAAATTTTCCTAATCTTTCTGTTCAAGCGCCATCTAC | 1.11 RPM ratio (pull-down/input)
7 | GATGATTGTTCTCCCAGCTGATGAATTTTTTGCTTCGAGTAAACAAATTTTCCTAATCTTTCTGTTCAAGCGCCATCTAC | 0.938 RPM ratio (pull-down/input)
8 | GATGATTGTTCTCCCAGCTGATGAATTAAATCTGTCGAGTAAACAAATTTTCCTAATCTTTCTGTTCAAGCGCCATCTAC | 0.778 RPM ratio (pull-down/input)
9 | GATGATTGTTCTCCCAGCTGATGAATTGTCTTCTTCGAGTAAACAAATTTTCCTAATCTTTCTGTTCAAGCGCCATCTAC | 1.05 RPM ratio (pull-down/input)
10 | GATGATTGTTCTCCCAGCTGATGAATTTTATATATCGAGTAAACAAATTTTCCTAATCTTTCTGTTCAAGCGCCATCTAC | 1.11 RPM ratio (pull-down/input)
11 | GATGATTGTTCTCCCAGCTGATGAATTCCCGTTTTCGAGTAAACAAATTTTCCTAATCTTTCTGTTCAAGCGCCATCTAC | 0.97 RPM ratio (pull-down/input)
12 | GATGATTGTTCTCCCAGCTGATGAATTGTCACCATCGAGTAAACAAATTTTCCTAATCTTTCTGTTCAAGCGCCATCTAC | 1.13 RPM ratio (pull-down/input)
13 | GATGATTGTTCTCCCAGCTGATGAATTTTTACAATCGAGTAAACAAATTTTCCTAATCTTTCTGTTCAAGCGCCATCTAC | 1.23 RPM ratio (pull-down/input)
14 | GATGATTGTTCTCCCAGCTGATGAATTTACATCCTCGAGTAAACAAATTTTCCTAATCTTTCTGTTCAAGCGCCATCTAC | 1.26 RPM ratio (pull-down/input)
15 | GATGATTGTTCTCCCAGCTGATGAATTACTATAATCGAGTAAACAAATTTTCCTAATCTTTCTGTTCAAGCGCCATCTAC | 1.27 RPM ratio (pull-down/input)
16 | GATGATTGTTCTCCCAGCTGATGAATTGCACTCCTCGAGTAAACAAATTTTCCTAATCTTTCTGTTCAAGCGCCATCTAC | 1.15 RPM ratio (pull-down/input)
17 | GATGATTGTTCTCCCAGCTGATGAATTCGAGTTTTCGAGTAAACAAATTTTCCTAATCTTTCTGTTCAAGCGCCATCTAC | 1.08 RPM ratio (pull-down/input)

Row | Sequence | binding signal
18 | GATGATTGTTCTCCCAGCTGATGAATTAGTCTGGTCGAGTAAACAAATTTTCCTAATCTTTCTGTTCAAGCGCCATCTAC | 0.822 RPM ratio (pull-down/input)
19 | GATGATTGTTCTCCCAGCTGATGAATTATCTAAATCGAGTAAACAAATTTTCCTAATCTTTCTGTTCAAGCGCCATCTAC | 1.18 RPM ratio (pull-down/input)
20 | GATGATTGTTCTCCCAGCTGATGAATTGGGTGCTTCGAGTAAACAAATTTTCCTAATCTTTCTGTTCAAGCGCCATCTAC | 0.861 RPM ratio (pull-down/input)
21 | GATGATTGTTCTCCCAGCTGATGAATTCTATTTTTCGAGTAAACAAATTTTCCTAATCTTTCTGTTCAAGCGCCATCTAC | 1.61 RPM ratio (pull-down/input)
22 | GATGATTGTTCTCCCAGCTGATGAATTGTAATTGTCGAGTAAACAAATTTTCCTAATCTTTCTGTTCAAGCGCCATCTAC | 1.39 RPM ratio (pull-down/input)
23 | GATGATTGTTCTCCCAGCTGATGAATTCGGTAGATCGAGTAAACAAATTTTCCTAATCTTTCTGTTCAAGCGCCATCTAC | 0.874 RPM ratio (pull-down/input)
24 | GATGATTGTTCTCCCAGCTGATGAATTGTGATTATCGAGTAAACAAATTTTCCTAATCTTTCTGTTCAAGCGCCATCTAC | 1.74 RPM ratio (pull-down/input)
25 | GATGATTGTTCTCCCAGCTGATGAATTCTGTTGATCGAGTAAACAAATTTTCCTAATCTTTCTGTTCAAGCGCCATCTAC | 2.26 RPM ratio (pull-down/input)
26 | GATGATTGTTCTCCCAGCTGATGAATTTTAGTAATCGAGTAAACAAATTTTCCTAATCTTTCTGTTCAAGCGCCATCTAC | 1.75 RPM ratio (pull-down/input)
27 | GATGATTGTTCTCCCAGCTGATGAATTCGCATAATCGAGTAAACAAATTTTCCTAATCTTTCTGTTCAAGCGCCATCTAC | 1.22 RPM ratio (pull-down/input)
28 | GATGATTGTTCTCCCAGCTGATGAATTATCGTTATCGAGTAAACAAATTTTCCTAATCTTTCTGTTCAAGCGCCATCTAC | 1.11 RPM ratio (pull-down/input)
29 | GATGATTGTTCTCCCAGCTGATGAATTATACAGTTCGAGTAAACAAATTTTCCTAATCTTTCTGTTCAAGCGCCATCTAC | 1.18 RPM ratio (pull-down/input)
30 | GATGATTGTTCTCCCAGCTGATGAATTGCATTTTTCGAGTAAACAAATTTTCCTAATCTTTCTGTTCAAGCGCCATCTAC | 1.69 RPM ratio (pull-down/input)
31 | GATGATTGTTCTCCCAGCTGATGAATTGATTATATCGAGTAAACAAATTTTCCTAATCTTTCTGTTCAAGCGCCATCTAC | 1.26 RPM ratio (pull-down/input)
32 | GATGATTGTTCTCCCAGCTGATGAATTTATCTCCTCGAGTAAACAAATTTTCCTAATCTTTCTGTTCAAGCGCCATCTAC | 1.08 RPM ratio (pull-down/input)
33 | GATGATTGTTCTCCCAGCTGATGAATTAGATCGGTCGAGTAAACAAATTTTCCTAATCTTTCTGTTCAAGCGCCATCTAC | 0.789 RPM ratio (pull-down/input)
